# Results as given in article PMC4081100, “A DNA-binding-site landscape and regulatory network analysis for NAC transcription factors in Arabidopsis thaliana”.
# Molecular target: GST-WRKY1(266-371) (Arabidopsis thaliana, UniProt Q9SI37 266-371)
# Test: universal protein binding microarray (PBM); transcription factors of Arabidopsis thaliana; high values mean tight binding
# Details: protein: recombinant; tags: GST; dsDNA, one strand shown
# Procedure, shortened: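 Each value is a normalised enrichment score (E-score) describing binding. The GST-tagged proteins, NAC-domain, full-length or DNA-binding-domain, were induced in cells (zinc-finger proteins with zinc acetate added) and purified on glutathione–Sepharose 4B. They were applied at 200 to 500 nM final, in duplicate, to double-stranded custom all-10-mer Agilent 4 × 180K arrays, and gapped and ungapped 8-mers were scored.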
# Chain of GST-WRKY1(266-371) (Q9SI37 266-371): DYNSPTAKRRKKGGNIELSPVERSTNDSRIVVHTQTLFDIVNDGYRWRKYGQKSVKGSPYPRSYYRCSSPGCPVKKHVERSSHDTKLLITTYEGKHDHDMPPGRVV
row,Sequence,binding signal [E-score]
1,GTCAGCAA,0.403
2,ATTGACCC,0.478
3,GCCGTCAA,0.402
4,TCGGGTCA,0.434
5,ATAGGTCA,0.409
6,AGTCAGAG,0.44
7,GAGTCAGC,0.418
8,AAGACCGG,0.428
9,AGAGGTCA,0.425
10,CCCGGTCA,0.445
11,CGGTCAAG,0.483
12,GACGACCA,0.43
13,AAGTCCAC,0.418
14,CGGTCATA,0.415
15,CTAGGTCA,0.428
16,GACTTTGA,0.432
17,GGTCAGCA,0.456
18,GCCGGTCA,0.459
19,CAGTCAGC,0.406
20,CCGGTCAA,0.493

row,Sequence,binding signal [E-score]
1,ATGCTGAC,0.41
2,CAGGTCAA,0.484
3,TCCGGTCA,0.445
4,ATTGACTC,0.47
5,CGGAGTCA,0.405
6,CGCTGACC,0.474
7,GTCGGTCA,0.45
8,ATCGGTCA,0.451
9,ACCTTGAC,0.472
10,GGAGTCAA,0.476
11,ATGACCGA,0.405
12,ATCTTGAC,0.47
13,CTGACCTA,0.413
14,CGGTTGAC,0.475
15,ACCGGTCA,0.463
16,CGGTCAGC,0.458
17,GTCAGACA,0.41
18,AGGGGTCA,0.415
19,CTGACCAG,0.444
